Bioassay records from PubChem BioAssay.
The list is not random: actives were taken first. Their share in the collection is about 1.8%.
LGR2 antag – Drosophila LGR2 receptor signaling inhibition; HEK293 LGR2, CRE-luciferase, bursicon-stimulated, 4 h; AID 720647; actives 0.35% (n = 380,000); inhibition, % at 9.99 µM;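 active means drop in luminescence signal, shown as inhibition above about 50% in the replicate tests, limit read from the data, passing the limit was not always enough; inconclusive means probably only some replicates passing the limit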;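 further: agonist challenge used bursicon conditioned medium at about half maximal strength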
PAX8 reporter – inhibitors of PAX8 transcriptional activity in RMG-I cells | actives 1.2% (n = 360,000) | inhibition, % at 12.6 µM | RMG-I TPO-luciferase reporter, SteadyGlo, 24 h | AID 652154;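 active means mean replicate inhibition at least 60% with every replicate also reaching 60%; inconclusive means only one of the two criteria is met; inactive means mean below 60% and not all replicates reaching 60%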;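 further: luciferase light reporting Pax8 driven TPO promoter activity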
CFTR F508del cor – CFTR F508del correction in bronchial cells. activity (quench increase), % at 7.58 µM. actives 0.36% (n = 350,000). CFBE cells, YFP halide quenching; stimulated with forskolin plus potentiator P3; % fluorescence drop versus neutral controls;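 active means mean added fluorescence quench of at least 8% versus neutral control, with both replicates also reaching 8%; inconclusive means only one of the mean or replicate conditions met; inactive means mean below 8% and not both replicates reaching 8%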;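 further: cells transiently co-express mutant CFTR-F508del with the halide-sensitive YFP; corrector assay measuring rescue of mutant channel to the surface after 24 h compound exposure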
EWS-Fli block – blocks EWS/Fli oncoprotein-driven transcription | A673 NR0B1-luciferase reporter, viability-normalised | inhibition, % at 12.6 µM | actives 0.67% (n = 350,000) | AID 651661;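 active means mean inhibition of at least 50% after viability correction, with every replicate also passing that limit; inconclusive means mean reaches 50% but only one of two replicates passes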;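 further: firefly luciferase signal divided by Alamar Blue viability fluorescence both relative to DMSO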
Numbers stand for hits; - = inactive; ? = inconclusive; . = no result given.

SMILES	LGR2 antag	PAX8 reporter	CFTR F508del cor	EWS-Fli block
CC1(C)COC(Nc2ccc(Cl)cc2)=N1	.	-	.	.
COC(=O)C1CN(C#N)N(c2ccc(Cl)cc2)C12c1ccccc1-c1ccccc12 (stereo not given)	100	.	.	.
[O-]c1ccccc1-[n+]1c(-c2ccccc2)cc(-c2ccccc2)cc1-c1ccccc1	-	90	-	-
CCCOC(=O)c1ccc(-[n+]2c(-c3ccccc3)cc(-c3ccccc3)cc2-c2ccccc2)cc1	-	88	-	74
O=C(O)c1ccc(-[n+]2c(-c3ccccc3)cc(-c3ccccc3)cc2-c2ccccc2)cc1	-	-	-	-
COc1cc(/C=C/[N+](=O)[O-])ccc1OC(=O)c1cccnc1	.	-	-	56
COC(=O)[C@@H]1[C@@H](CO)[C@@H]2Cn3c(ccc(C4=CCCCC4)c3=O)[C@H]1N2C(=O)NC(C)C	-	-	-	-
CC12CC[C@H]3[C@@H](CCC4(O)C[C@H](O)CCC34/C=N/NC(=O)Cc3ccccc3)C1(O)CCC2C1=CC(=O)OC1 (stereo not given in full)	-	-	-	-
NC(Cc1ccc(F)cc1)c1csc(Nc2ncccn2)n1 (stereo not given)	-	74	-	-
O=C(CN1CCN(C(=O)COc2cccc(F)c2)CC1)Nc1ccc(Cl)c(C(F)(F)F)c1	-	-	-	-
CCCNC(=O)N1[C@@H]2Cn3c(ccc(-c4ccccc4OC)c3=O)[C@H]1[C@@H](C(=O)OC)[C@@H]2CO	-	-	-	-
C[C@]12CC[C@H](N)CC1=CCC1C2CC[C@@]2(C)C1CC[C@@H]2O (stereo not given in full)	-	.	-	-
Oc1ccccc1-[n+]1c(-c2ccccc2)cc(-c2ccccc2)cc1-c1ccccc1	-	78	-	-
CC1CC(C)(O)CC(C(O)CC2CC(=O)NC(=O)C2)C1=O (stereo not given)	102	123	-	-
COc1ccc(C(c2nnnn2-c2ccc(OC)cc2)N2CCC(n3c(=O)[nH]c4ccccc43)CC2)cc1 (stereo not given)	-	-	-	-
O=c1[nH]c2ccccc2n1C1CCN(C(c2cc3ccccc3o2)c2nnnn2-c2ccc3c(c2)OCCO3)CC1 (stereo not given)	96	103	-	-
COC(=O)[C@H]1[C@H](CO)[C@H]2Cn3c(ccc(-c4ccccc4F)c3=O)[C@@H]1N2Cc1ccccc1	-	-	-	-
Cc1cc(OC(C)C(=O)NCc2cccnc2)c2c3c(c(=O)oc2c1)CCC3 (stereo not given)	-	-	-	.
CC(=O)NC(Cc1ccc(N(CCCl)CCCl)cc1)C(=O)NC(C(=O)O)C(C)C (stereo not given)	-	-	-	-
COc1cccc(NC2=NCCS2)c1	-	-	-	-
CNC(=S)N1CCN(CCN=Cc2c(O)n(-c3ccc(C)cc3)c(=S)[nH]c2=O)CC1	-	-	-	-
Cc1ccccc1-[n+]1c(-c2ccccc2)cc(-c2ccccc2)cc1-c1ccccc1	-	95	-	-
C[n+]1c(-c2ccccc2)cc(CCCCc2cc(-c3ccccc3)[n+](C)c(-c3ccccc3)c2)cc1-c1ccccc1	-	96	-	-
CCSc1nnc(C(N)Cc2ccccc2)o1 (stereo not given)	.	-	.	.
Nc1ccccc1-[n+]1c(-c2ccccc2)cc(-c2ccccc2)cc1-c1ccccc1	-	?	-	-
SMILES	LGR2 antag	PAX8 reporter	CFTR F508del cor	EWS-Fli block
COc1cc2c(ccc3c4cc(OC)c(OC)cc4c[n+](C)c23)cc1O	-	75	-	-
Nc1ccc(CC(N)c2csc(Nc3ncccn3)n2)cc1 (stereo not given)	-	-	-	-
CN1CCCN(C(=O)COc2ccccc2Br)CC1	-	-	-	-
Cc1ccc(-c2cc(-c3ccccc3)cc(-c3ccccc3)[n+]2-c2ccc(C(=O)O)cc2)cc1	-	-	-	-
COc1ccc(-c2cc(-c3ccccc3)[n+](C)c(-c3ccccc3)c2)cc1	-	87	-	-
O=c1[nH]c2ccccc2n1C1CCN(C(c2cccc3ccccc23)c2nnnn2-c2ccc3c(c2)OCCO3)CC1 (stereo not given)	-	98	-	-
CC12CCC(O)CC1CCC1C2CCC2(C)C(C3=CC(=O)OC3)C(O)CC12O (stereo not given)	77	-	-	-
COc1ccc(-n2nnnc2C(c2cc3ccccc3o2)N2CCC(n3c(=O)[nH]c4ccccc43)CC2)cc1 (stereo not given)	76	-	-	-
CCOC(=O)CC(NC(=O)C(Cc1ccc(N(CCCl)CCCl)cc1)NC(C)=O)C(=O)OCC (stereo not given)	-	-	-	68
